Hits are enriched below; roughly 5.3% of the tested compounds scored in any of these assays.
ALR inh: inhibitors of human sulfhydryl oxidase ALR. P55789. purified ALR, DTT oxidation, H2O2 HRP-luminol luminescence. inhibition, % (concentration not given with the values). hit rate 3.8% among 290,000;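 active = mean replicate inhibition above about 79%, with every replicate also reaching it, limit read from the data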
Target sequence (P55789 whole entry, looked up): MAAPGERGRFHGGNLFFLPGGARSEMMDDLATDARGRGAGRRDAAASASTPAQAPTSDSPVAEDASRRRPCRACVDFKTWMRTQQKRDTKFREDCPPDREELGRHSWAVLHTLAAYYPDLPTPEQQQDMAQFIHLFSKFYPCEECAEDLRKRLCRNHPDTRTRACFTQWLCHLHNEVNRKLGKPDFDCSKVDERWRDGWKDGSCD
SUMO Mot1 rescue: inhibitors of SUMOylation pathway: yeast Mot1-301 growth rescue; S. cerevisiae Mot1-301 growth rescue, ATP luminescence, 38.5C; percent above DMSO median, 100 means doubled; hit rate 1% among 320,000; growth rescue, % at 18.8 µM;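 active = every valid replicate shows activation above 250% relative to neutral control wells; inactive = the rest, any valid replicate at or below 250%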;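 note: OY570 slx delta 5 strain wells were the positive control but not used for scaling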
M18AAP inhibitor: PfM18AAP enzyme inhibition; recombinant PfM18AAP, H-Glu-NHMec fluorogenic cleavage; inhibition, % at 7.35 µM; hit rate 1.2% among 290,000; AID 1822;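 active = inhibition above the campaign mean inhibition over all tested compounds plus 3 SD, cut at about 28% in these data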;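 note: 0% = plate median of test compound wells and 100% = 2 mM ZnCl2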
HIF act: HIF pathway transcriptional activation. activation, % at 7.5 µM (by protocol). hit rate 0.32% among 300,000. AID 1910. U2OS HRE-luciferase reporter, luminescence; normalized: DMSO 0%, desferrioxamine 100%;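 active = mean activation of at least 10% of the iron chelator positive control signal, with at least half of replicates also reaching 10%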
* = called active by the depositor; i = inactive; . = not tested or not shown.

SMILES	ALR inh	SUMO Mot1 rescue	M18AAP inhibitor	HIF act
CC(=O)Nc1ccc(S(=O)(=O)/N=C2/NC(=O)/C(=C\c3ccco3)S2)cc1	99*	2	10	0
CC1Sc2ccc(S(=O)(=O)CCC(=O)NCc3ccccc3)cc2NC1=O (configuration not stated)	-3	2	0	1
COCCN(C(=O)c1ccc(OCC(C)C)cc1)c1c(N)n(Cc2ccccc2)c(=O)[nH]c1=O	2	-13	.	0
COc1ccc(CC(=O)NCC(=O)N=Nc2c(O)[nH]c3ccccc23)cc1	1	7	8	0
Fc1cccc(Cl)c1CNC(c1ccccc1)c1ccccc1	1	38	6	-1
Cc1cc(=O)[nH]c(S/C=C/c2ccccc2)n1	98*	-22	-2	1
CC(=O)N1CCN(c2ccc(NCc3ccc(C)cc3)cc2)CC1	99*	-26	4	1
COc1ccc(NC2C=CS(=O)(=O)C2)c(OC)c1 (configuration not stated)	85*	0	7	-1
CCOc1cc(/C=N/Nc2nc(=O)[nH]nc2C)ccc1O	99*	58	14	-2
CN(Cc1ccccn1)C(=O)C1CCC(=O)N(Cc2cccc(F)c2)C1 (configuration not stated)	-7	13	-8	0
Cn1ccnc1SCC(=O)Nc1cccc([N+](=O)[O-])c1	-7	.	-18	0
CC(=O)Nc1ccc(Nc2nc(-c3ccccc3)nc3ccccc23)cc1	99*	4	-4	0
CC1Cc2ccccc2N1C(=O)CN1C(=O)COc2ccccc21 (configuration not stated)	0	9	1	-1
O=C(O)c1c(C(=O)O)c(-c2ccc(Br)cc2)n2c1CSC2	98*	0	10	1
O=C(N/C(=C/c1ccc([N+](=O)[O-])cc1)C(=O)N1CCOCC1)c1ccco1	-9	19	5	0
CC(C)COP(=O)(c1ccc(N(C)C)cc1)C(O)c1ccc(N(C)C)cc1 (configuration not stated)	98*	-6	-6	-1
Cc1cc(C)c(C)c(S(=O)(=O)Nc2ccc3cn[nH]c3c2)c1C	0	-10	.	.
O=C(COC(=O)CCc1nc2ccccc2s1)NCc1ccco1	0	.	-1	-4
COc1ccccc1NS(=O)(=O)c1cc(NC(=O)CNC(=O)c2cc(C)cc(C)c2)ccc1C	29	25	-2	0
CC(C)Cc1nnc(NC(=O)C2CCCC2)s1	5	0	2	2
O=C(Nc1ccc(O)cc1)C1CCCO1 (configuration not stated)	99*	-8	-6	-2
O=[N+]([O-])c1ccc(N/N=C/c2cccnc2)cc1	10	256	11	1
CC(C)c1ccc(NC2CCCN(C(=O)CCCn3cncn3)C2)cc1 (configuration not stated)	96*	-5	4	0
CC1=CC(=O)C=C(C)C1=NOC(=O)/C=C\c1ccccc1	98*	-17	14	-1
Cc1[nH]n(C(N)=S)c(=O)c1N=Nc1cccc([N+](=O)[O-])c1C	98*	27	4	1
SMILES	ALR inh	SUMO Mot1 rescue	M18AAP inhibitor	HIF act
COC(=O)COc1ccc2oc(=O)cc(-c3cc4cccc(OC)c4o3)c2c1	3	12	0	0
COc1cccc(CN2CCC(N(CCc3ccccc3)Cc3ccccc3)CC2)c1OC	-3	8	7	582*
CCNc1ccc(C(=O)O)cc1N	98*	5	-11	1
COc1ccc(C)cc1NC(=O)CCNS(=O)(=O)c1ccc2c(c1)CCC(=O)N2	2	16	-3	0
O=C(c1ccccc1C(=O)N1CCN(c2ccccc2F)CC1)N1CCN(c2ccccc2F)CC1	4	10	-21	0
CCC(CC)c1nnc(NC(=O)c2cc([N+](=O)[O-])ccc2N2CCOCC2)s1	.	-6	.	.
COc1ccc(-n2c(=S)[nH]c3cc(C(=O)NC4CCCCC4)ccc3c2=O)c(OC)c1	91*	-13	-2	-1
CC(C)OP(=O)(c1ccc(N(C)C)cc1)C(O)c1ccc(N(C)C)cc1 (configuration not stated)	98*	-15	12	-11
CC(NC(=O)C(=O)N1CCOCC1)C(c1cccs1)N1CCN(c2ccc(F)cc2)CC1 (configuration not stated)	98*	0	7	0
N#CC1=C(N)n2c(s/c(=C\c3cccs3)c2=O)=C(C#N)C1c1cccs1 (configuration not stated)	99*	9	5	0
CSc1ccccc1NC(=O)CSCc1nc2sc(C)c(C)c2c(=O)[nH]1	57	10	.	0
Oc1ccc(NCc2cccs2)cc1	96*	7	1	-2
COc1ccc(S(=O)(=O)N2CCCOC2CNC(=O)C(=O)NCCc2ccco2)cc1C (configuration not stated)	-9	-4	4	3
CCCc1ccc(C(=O)NNc2ccc(F)cc2)cc1	-7	289*	14	0
CCN(CCNC(=O)C1CCN(S(=O)(=O)CC)CC1)c1ccccc1	99*	78	-5	0
O=[N+]([O-])c1ccccc1CCc1cnc(Cl)s1	-1	-1	-1	0
CN(CC(=O)Nc1cccc(F)c1)C(=O)CN1C(=O)NC2(CCCC2)C1=O	-2	101	.	.
C/C(CC(=O)NC(C)(C)C)=N\NC(N)=S	1	26	19	0
Oc1ccc(C(=S)N2CCCCC2)cc1	10	28	-18	0
CC(=O)c1ccc(-c2cc([C@H]3[C@H]4C=CC[C@@H](C)[C@@H]4C(=O)N3Cc3ccccc3)ccc2F)cc1	.	-11	.	0
Cc1nnc(SCC(=O)NNC(=O)c2ccc(F)cc2)n1Cc1ccccc1	1	1	.	.
COc1ccc(CC(NC(C)=O)C(=O)NC2CCN(C(=O)Nc3ccc(Cl)cc3)CC2)cc1OC (configuration not stated)	-4	-25	-11	37*
c1cc2c(cc1Nc1nc(-c3ccc4c(c3)OCO4)cs1)OCCO2	-7	i	4	3
CC1(C)CC(=O)C2=C(C1)Nc1ccccc1NC2c1ccc([N+](=O)[O-])cc1 (configuration not stated)	98*	-3	.	0
CC1=C/C(=N\N=C2\NC(=O)C(CC(=O)Nc3ccccc3)S2)CC(C)(C)C1 (configuration not stated)	2	-2	7	0
SMILES	ALR inh	SUMO Mot1 rescue	M18AAP inhibitor	HIF act
Cc1cccc(Nc2c3c(nc4ccccc24)CCC3)c1	63	-14	-1	0
Cc1c(OC(C)C(=O)N[C@H](C(=O)O)c2ccccc2)ccc2c3c(c(=O)oc12)CCCC3 (some centres not stated)	96*	10	-10	0
C=CCNC(=O)NC(=O)COC(=O)[C@H](C)NS(=O)(=O)c1c(C)c(C)cc(C)c1C	0	i	1	0
CCC(Sc1nc2ccccc2s1)C(=O)Nc1nnc(C)s1 (configuration not stated)	98*	52	4	0
Cc1ccccc1-c1nnc(SCCOc2ccc3c(C)cc(=O)oc3c2)o1	-11	-4	-3	0
O=C(Cn1nnc(-c2ccc(F)cc2)n1)OCC(=O)c1ccccc1	14	-13	8	0
Cc1ccccc1C(=O)Nc1ccccc1NC(=O)c1ccccc1Br	-4	-16	5	0
O=C(CCS(=O)(=O)c1ccc(Br)cc1)N1CCN(c2ccccc2)CC1	99*	-2	-8	.
CC(C)(C)OC(=O)N/N=C/c1ccc(N2CCOCC2)s1	83*	-3	7	0
